The source of these data is PubChem BioAssay (Tox21).

Values joined by “and” are separate entries in the source; they are usually repeats but may differ in a detail not shown here. Equal values may be shown once. Inconclusive results are not listed. The source holds several records for some structures; these can differ, active in one and inactive in another. Active and inactive are the calls of the source. Unless noted, calls come from the whole dose curve; as a rule, active = well fitted curve in the direction sought with a large enough effect in the repeat runs; inconclusive = weak or mixed curves; inactive = no such curve, though single readings can be large; an effect the other way counts as inactive or inconclusive.

The nature of assay [1]: qHTS assay to identify small molecule agonists of H2AX - cell viability counter screen (AID 1224847; calls by dose curve; note: nearly all actives have a fitted effect of over 30% in size; note: potency is the fitted concentration of half-maximal effect). The procedure, abridged: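 After overnight plating of 1000 CHO-K1 cells per well, a 15-concentration compound series was applied for 3 hr at 37C. Luminescence from CellTiter-Glo, read following 30 min at room temperature, reflected cell viability.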
Background: qHTS replaces the single test concentration by a dilution series.

Assay [2] can be described thus: qHTS RealTime-Glo MT Cell Viability Assay in HepG2 cells - 24 hour (AID 1224867). Note: nearly all actives have a fitted effect of over 50% in size. Note: potency is the fitted concentration of half-maximal effect. A digest of the protocol:
(§1)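 Cells + NanoLuc/prosubstrate dispensed (600 cells/well) → 5 h at 37 C/5% CO2 → compounds in DMSO transferred → 40 h incubation at 37 C, luminescence read at 0, 8, 16, 24, 32, 40 h.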

The nature of assay [3]: qHTS RealTime-Glo MT Cell Viability Assay in HEK293 cells - 32 hour (AID 1224868). Note: nearly all actives have a fitted effect of over 50% in size. Note: potency is the fitted concentration of half-maximal effect. The procedure, abridged: (§2)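 Tox21 10K qHTS, HEK293, 600 cells/well, RealTime-Glo reagent co-dispensed with cells; 5 h preincubation, compound by pintool, 37 C, luminescence at 0–40 h.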
Assay [4] is described as follows: A CellTox Green Cytotoxicity Assay to monitor cytotoxicity in HEK293 cells - 0 hour (AID 1224869). Note: nearly all actives have a fitted effect of over 50% in size. A digest of the protocol:
(§3)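 HEK293 cells, 600/well, were preincubated 5 hours and then exposed to compounds at 37 C for up to 40 hours. A cell-impermeant cyanine dye staining dead-cell DNA was read by fluorescence at 0, 8, 16, 24, 32 and 40 h time points.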

Assay [5] can be described thus: qHTS RealTime-Glo MT Cell Viability Assay in HepG2 cells - 40 hour (AID 1224870). Note: nearly all actives have a fitted effect of over 50% in size. Note: potency is the fitted concentration of half-maximal effect. A digest of the protocol:
(§4)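 HepG2 cells mixed with RealTime-Glo MT reagents (NanoLuc plus cell-permeant prosubstrate) were seeded at 600 cells/well, incubated 5 h at 37 C/5% CO2, then pinned with compounds in DMSO; nonlytic luminescence tracked viability during 40 h treatment.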

The nature of assay [6]: A CellTox Green Cytotoxicity Assay to monitor cytotoxicity in HEK293 cells - 40 hour (AID 1224871). Note: nearly all actives have a fitted effect of over 45% in size. Note: potency is the fitted concentration of half-maximal effect. The procedure, abridged: as §3
Assay [7] can be described thus: qHTS RealTime-Glo MT Cell Viability Assay in HEK293 cells - 16 hour (AID 1224872). Note: nearly all actives have a fitted effect of over 50% in size. Note: potency is the fitted concentration of half-maximal effect. The procedure, abridged: as §2
Assay [8] can be described thus: qHTS RealTime-Glo MT Cell Viability Assay in HepG2 cells - 8 hour (AID 1224873). Note: nearly all actives have a fitted effect of over 55% in size. Note: potency is the fitted concentration of half-maximal effect. A digest of the protocol:
as §4

A short description of assay [9]: qHTS RealTime-Glo MT Cell Viability Assay in HEK293 cells - 40 hour (AID 1224874). Note: nearly all actives have a fitted effect of over 50% in size. Note: potency is the fitted concentration of half-maximal effect. As to conditions: RealTime-Glo luminescence; max response: stronger effect = lower value. A digest of the protocol: (§5)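 600 cells/well were plated with the nonlytic NanoLuc/prosubstrate reagent, pre-incubated 5 h, then given 23 nL of compound in DMSO. Incubation at 37 C for 40 h, with luminescence from viable-cell-reduced substrate read repeatedly from 0 h.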

Assay [10] is described as follows: A CellTox Green Cytotoxicity Assay to monitor cytotoxicity in HEK293 cells - 24 hour (AID 1224875). Note: nearly all actives have a fitted effect of over 45% in size. Note: potency is the fitted concentration of half-maximal effect. The procedure, abridged: as §3
Assay [11] is described as follows: A CellTox Green Cytotoxicity Assay to monitor cytotoxicity in HepG2 cells - 16 hour (AID 1224876). Note: nearly all actives have a fitted effect of over 45% in size. Note: potency is the fitted concentration of half-maximal effect. A digest of the protocol: (§6)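 HepG2 cells, 600/well, preincubated 5 h with CellTox Green dye, then exposed to Tox21 compounds in DMSO at 37 C for up to 40 h. Dead-cell DNA fluorescence read at the indicated time point.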
Assay [12] in a line: A CellTox Green Cytotoxicity Assay to monitor cytotoxicity in HepG2 cells - 24 hour (AID 1224878). Note: nearly all actives have a fitted effect of over 45% in size. Note: potency is the fitted concentration of half-maximal effect. The procedure, abridged: as §6
A short description of assay [13]: A CellTox Green Cytotoxicity Assay to monitor cytotoxicity in HepG2 cells - 40 hour (AID 1224879). Note: nearly all actives have a fitted effect of over 40% in size. Note: potency is the fitted concentration of half-maximal effect. The procedure, abridged:
as §6

Assay [14] can be described thus: A CellTox Green Cytotoxicity Assay to monitor cytotoxicity in HEK293 cells - 32 hour (AID 1224881). Note: nearly all actives have a fitted effect of over 40% in size. Note: potency is the fitted concentration of half-maximal effect. A digest of the protocol: as §3
Assay [15] in a line: A CellTox Green Cytotoxicity Assay to monitor cytotoxicity in HepG2 cells - 0 hour (AID 1224882). Note: nearly all actives have a fitted effect of over 35% in size. A digest of the protocol: as §6
Assay [16] in a line: qHTS RealTime-Glo MT Cell Viability Assay in HepG2 cells - 32 hour (AID 1224877). Note: nearly all actives have a fitted effect of over 55% in size. Note: potency is the fitted concentration of half-maximal effect. The procedure, abridged: as §1
Assay [17] is described as follows: qHTS RealTime-Glo MT Cell Viability Assay in HEK293 cells - 0 hour (AID 1224880). The procedure, abridged:
as §5
% is set by controls: 0 for no effect and ±100 for the full control effect.

For `CC(=[OH+])/C=C(/C)[O-].CC(=[OH+])/C=C(\C)[O-].CC(=[OH+])/C=C(\C)[O-].[Fe]`, the Potency entry in assay [1], in [2], in [3], in assay [4], in assay [5] and in assay [6] was “inactive” each time. For the same molecule, the Potency result in [7], in assay [8], in assay [10], in assay [11], in assay [12] and in assay [13] was “inactive” in each case. Moreover, the Potency entry in assay [14] and in assay [15] was “inactive” each time. For the same molecule, the max response in assay [9] is 5.66% (inactive).
As for `CC1(C)C(/C=C(\Cl)C(F)(F)F)C1C(=O)OC(C#N)c1cccc(Oc2ccccc2)c1` (centres undefined), the Potency result in assay [1], in assay [2], in assay [5], in assay [6], in assay [8] and in assay [10] was “inactive” throughout. Further, the Potency entry in assay [11], in [16], in [12], in assay [13], in assay [17] and in assay [14] was “inactive” each time. Also, in assay [15], the Potency result is “inactive”.
Take `CCCN(CC)CC1COC2(CCC(C(C)(C)C)CC2)O1` (centres undefined): the Potency result in assay [1], in assay [2], in [3], in assay [4], in [5] and in assay [7] was “inactive” throughout. Also, the Potency entry in assay [8], in assay [10], in assay [16], in assay [12], in assay [13] and in [17] was “inactive” each time. For the same molecule, the Potency entry in assay [15] was “inactive”. Besides, the max response in assay [9] is -8.74% (inactive).
Take `Oc1c(Br)c(Br)c(Br)c(Br)c1Br`: the Potency in [1] is 80.5 µM (active). The Potency result in assay [2], in [4], in assay [5], in assay [6], in assay [8] and in assay [10] was “inactive” throughout. Further, the Potency result in assay [11], in [16], in assay [12], in [13], in assay [17] and in assay [14] was “inactive” in each case.
With `[CH3][Hg][Cl]`, the Potency in [1] was 50.4 µM (active); in assay [2] it was 10.9 µM (active); in assay [3], 4.35 µM (active); in assay [5], 10.9 µM (active); in [6], 6.9 µM (active); in assay [7], 4.89 µM (active). The Potency in [8] was 15.5 µM (active); in assay [9], 3.88 µM (active); in [10] it was 7.74 µM (active); in assay [16] it was 10.9 µM (active); in assay [12], 12.3 µM (active); in assay [14], 7.74 µM (active). Besides, the Potency entry in [4], in assay [17] and in [15] was “inactive” in each case.
Take `CCN(CC)C(=S)[S-].CCN(CC)C(=S)[S-].[Zn+2]`: the Potency in assay [1] is 50 µM (active); in assay [2], 13.7 µM (active); in [3] it was 4.86 µM (active); in assay [5], 10.9 µM (active); in [6], 5.45 µM (active); in assay [7], 5.45 µM (active). Besides, the Potency in assay [9] was 2.73 µM (active); in [10] it was 15.4 µM (active); in assay [12], 12.2 µM (active); in [13], 10.9 µM (active); in [14], 15.4 µM (active). The Potency result in [4], in assay [17] and in assay [15] was “inactive” in each case.
For `CN(C)CCc1c[nH]c2ccc(O)cc12`, the Potency result in assay [1], in assay [2], in assay [3], in [4], in assay [5] and in assay [6] was “inactive” in each case. Moreover, the Potency result in assay [7], in [8], in [10], in [11], in assay [16] and in assay [12] was “inactive” throughout. The Potency entry in assay [17], in [14] and in assay [15] was “inactive” in each case.
On to `CCCCCCCCCC[N+](C)(C)CCCCCCCCCC`, for which the Potency is 40.1 µM (active) in assay [1]; 7.76 µM (active) in [2]; 1.1 µM (active) in [3]; 7.76 µM (active) in assay [5]; 17.4 µM (active) in assay [6]; 4.36 µM (active) in assay [7]. Also, the Potency in assay [8] is 19.5 µM (active); in assay [10], 15.5 µM (active); in [11], 12.3 µM (active); in [16], 7.76 µM (active); in assay [12], 11 µM (active); in assay [13], 8.71 µM (active). For the same molecule, in [14], the Potency is 17.4 µM (active). Also, the Potency result in assay [4], in assay [17] and in [15] was “inactive” each time.
With `c1ccc2cc3c(cc2c1)-c1cccc2cccc-3c12`, the Potency entry in [1], in assay [2], in [3], in [4], in assay [5] and in assay [6] was “inactive” each time. Further, the Potency entry in assay [7], in assay [8], in assay [10], in assay [11], in assay [16] and in [12] was “inactive” throughout. Further, the Potency entry in [17], in [14] and in [15] was “inactive” throughout. In addition, the max response in [9] is 18.7% (inactive).
Consider `CN(C)C(=S)S`, for which the Potency result in assay [1], in [4], in [8], in assay [17] and in [15] was “inactive” throughout. Further, the Potency result in [2] was “inactive and 11 µM (active)”; in [3], 11.2 µM (active) and 1.73 µM (active) and 11 µM (active); in assay [5], “inactive and 9.77 µM (active)”; in assay [6], 9.97 µM (active) and 1.54 µM (active) and 6.92 µM (active); in [7], 1.94 µM (active) and 12.3 µM (active); in assay [9], 11.2 µM (active) and 1.73 µM (active) and 9.77 µM (active). For the same molecule, the Potency result is “inactive and 34.7 µM (active)” in assay [11]; “inactive and 9.77 µM (active)” in assay [16]; 22.3 µM (active) and 5.45 µM (active) and 15.5 µM (active) in assay [12]; 15.8 µM (active) and 4.86 µM (active) and 11 µM (active) in assay [13]; 8.88 µM (active) and 3.07 µM (active) and 6.92 µM (active) in assay [14].
As to `CCC(C)(C)C(=O)OC1=C(c2ccc(Cl)cc2Cl)C(=O)OC12CCCCC2`, the Potency entry in [1], in assay [2], in [3], in [4], in assay [5] and in [6] was “inactive” throughout. For the same molecule, the Potency entry in assay [7], in assay [8], in assay [10], in assay [11], in [16] and in assay [12] was “inactive” in each case. The Potency entry in assay [13], in [14] and in [15] was “inactive” each time. Moreover, the max response in assay [9] was -14% (inactive).
In the case of `N#C/C=C/C#N`, the Potency entry in assay [1], in [2], in assay [4], in assay [5], in assay [8] and in assay [10] was “inactive” in each case. Moreover, the Potency result in assay [11], in assay [16], in assay [12], in assay [13] and in [15] was “inactive” each time.
